The source of these data is the supplement of paper PMC6555819.

What all share (experiment): PBM binding z-score (relative to random genomic background probes); higher = stronger binding; sequences stand for … in GC…GCGATTGACAGCGTAGAATGAAGG
Experiment [1] concerns FXR:RXRa (NR concentration 270 nM, RXRa partner concentration 90 nM). In outline:
(§1)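 Regression normalization was applied to scanned fluorescence from custom Agilent 4×180K protein-binding microarrays. Before scanning, arrays were incubated 1 h with ligand-free nuclear receptor dimers, and binding was detected with antibodies against each partner (one per run). Binding z-scores use the random background probes as reference.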

Experiment [2] has as its system LXRa:RXRa (NR concentration 270 nM, RXRa partner concentration 90 nM). In outline:
as §1

In experiment [3] the test system is LXRa homodimer (NR concentration 270 nM). In outline: as §1
Experiment [4] has as its system LXRb:RXRa (NR concentration 270 nM, RXRa partner concentration 90 nM). In outline: as §1
For experiment [5], the system named is LXRb homodimer (NR concentration 270 nM). In outline: as §1
The subject of experiment [6] is PPARa:RXRa (NR concentration 270 nM, RXRa partner concentration 90 nM). In outline:
as §1

The test system of experiment [7] is PPARg:RXRa (NR concentration 180 nM, RXRa partner concentration 90 nM). In outline:
as §1

Experiment [8] has as its system PPARg:RXRa 270nM:90nM, anti-RXR (NR concentration 270 nM, RXRa partner concentration 90 nM). In outline:
as §1

For experiment [9], the system named is PPARg:RXRa 30nM:10nM, anti-RXR (NR concentration 30 nM, RXRa partner concentration 10 nM). The method in brief: as §1
For experiment [10], the system named is PPARg:RXRa 90nM:30nM, anti-RXR (NR concentration 90 nM, RXRa partner concentration 30 nM). The method in brief:
as §1

Experiment [11] concerns PPARg:RXRa DBDmut IVT, anti-RXR (DBD mutation: RXRa K156A/R161A, NR concentration 270 nM, RXRa partner concentration 90 nM). The method in brief: as §1
Experiment [12] relates to PPARg:RXRa IVT, anti-PPARg (NR concentration 270 nM, RXRa partner concentration 90 nM). The method in brief: as §1
The subject of experiment [13] is PPARg DBDmut:RXRa IVT, anti-PPARg (DBD mutation: PPARg1 K132A/R137A, NR concentration 270 nM, RXRa partner concentration 90 nM). In outline: as §1
In experiment [14] the test system is PPARg DBDmut IVT, anti-PPARg (DBD mutation: PPARg1 K132A/R137A, NR concentration 270 nM). The method in brief: as §1
Experiment [15] deals with PPARg homodimer (NR concentration 180 nM). In outline: as §1
Experiment [16] concerns PXR:RXRa (NR concentration 270 nM, RXRa partner concentration 90 nM). In outline:
as §1

For experiment [17], the system named is PXR homodimer (NR concentration 270 nM). In outline: as §1
Experiment [18] deals with RARa:RXR (NR concentration 270 nM, RXRa partner concentration 90 nM). The method in brief: as §1
Experiment [19] has as its system RARa homodimer (NR concentration 270 nM). The method in brief: as §1
Experiment [20] has as its system RARb:RXRa (NR concentration 270 nM, RXRa partner concentration 90 nM). The method in brief:
as §1

On to ATATGTAGGTTACATCCGGCTCATTCAGGCTATG, for which the PBM binding z-score was found to be 0.486 in [1]; 2.28 in experiment [2]; 0.223 in experiment [3]; 1.13 in experiment [4]; 0.756 in experiment [5]; 3.04 in [6]. Moreover, the PBM binding z-score in experiment [7] stood at 4.81; in experiment [8], 3.99; in experiment [9] it was 1.57; in [10] it was 3.14; in [11], 7.66; in [12] it was 6.94. The PBM binding z-score in experiment [13] stood at 2.85; in [14], 2.21; in experiment [15], 0.844; in experiment [16], 0.18; in [17], 0.0469; in experiment [18], 0.506. Also, the PBM binding z-score in experiment [19] worked out at 0.258; in experiment [20], 1.07.

Consider AATACAGGGTCACTAGTCCAGAGTAGGTACGAAT, for which the PBM binding z-score was determined as 5.5 in experiment [1]; 4.68 in [2]; 0.946 in [3]; 3.94 in experiment [4]; 1.32 in [5]; 5.09 in experiment [6]. Also, the PBM binding z-score came to 5.61 in experiment [7]; 5.17 in [8]; 1.77 in experiment [9]; 3.89 in experiment [10]; 3.25 in experiment [11]; 4.67 in experiment [12]. In addition, the PBM binding z-score is 0.95 in experiment [13]; 0.987 in [14]; 1.66 in experiment [15]; 2.97 in experiment [16]; 0.58 in [17]; 3.7 in experiment [18]. Moreover, the PBM binding z-score stood at 1.03 in experiment [19] and 3.99 in experiment [20].

As to CATACAGGGTCAGCTAGGCCAGAGTAGGGACGGC, the PBM binding z-score in experiment [1] is 4.68; in [2] it was 2.84; in [3], -0.378; in experiment [4] it was 2.27; in experiment [5], 0.142; in experiment [6], 4.64. Besides, the PBM binding z-score in experiment [7] came to 3.58; in experiment [8] it was 3.06; in [9] it was 0.957; in experiment [10], 2.2; in [11], 1.4; in experiment [12], 2.5. Also, the PBM binding z-score in experiment [13] was 0.615; in [14] it was 1.03; in experiment [15], 1.25; in [16], 1.89; in experiment [17] it was -0.17; in experiment [18] it was 2.74. Further, the PBM binding z-score amounted to 0.0717 in [19] and 4.31 in experiment [20].

As for TAGCCTAGGTCAGATTGGGCCAGTATACGCTATA, the PBM binding z-score is 2.65 in [1]; 1.25 in experiment [2]; -0.472 in experiment [3]; 0.995 in [4]; -0.0361 in experiment [5]; 1.43 in experiment [6]. Besides, the PBM binding z-score was 0.564 in [7]; 0.735 in experiment [8]; -0.437 in [9]; -0.114 in [10]; 0.821 in experiment [11]; 1.47 in experiment [12]. The PBM binding z-score in experiment [13] is -0.745; in experiment [14], -0.0991; in experiment [15], 0.692; in experiment [16], 0.48; in experiment [17], -0.72; in [18], 0.891. The PBM binding z-score in experiment [19] is -0.737; in experiment [20] it was 3.16.

For the sequence CGTCCAAGGTCAGAGCGGTCAGTGAATGCCGAGT, the PBM binding z-score in [1] is 4.97; in [2] it was 4.15; in [3], 1.27; in experiment [4], 2.69; in [5], -0.231; in experiment [6] it was 3.86. Moreover, the PBM binding z-score was 1.33 in experiment [7]; 2.69 in experiment [8]; 0.148 in experiment [9]; 1.42 in [10]; 2.63 in experiment [11]; 2.2 in [12]. Besides, the PBM binding z-score is -0.349 in experiment [13]; 0.202 in experiment [14]; 2.18 in experiment [15]; 3.25 in experiment [16]; 2.78 in experiment [17]; 3.14 in experiment [18]. The figures for the PBM binding z-score in experiment [19] and in experiment [20] were 0.595 and 4.58, respectively.

GATACAGGGTCAAGGCCAAAGTACGCGTATTGAT: the PBM binding z-score in experiment [1] worked out at 6.56; in experiment [2] it was 4.57; in [3], 0.296; in experiment [4], 4.15; in [5], 0.33; in experiment [6], 5.6. Moreover, the PBM binding z-score worked out at 6.18 in experiment [7]; 5.96 in experiment [8]; 2.37 in experiment [9]; 4.76 in experiment [10]; 2.58 in experiment [11]; 4.27 in experiment [12]. Moreover, the PBM binding z-score in experiment [13] turned out to be 2.3; in experiment [14], 0.743; in [15], 3.07; in experiment [16], 4.48; in [17], 0.731; in experiment [18], 5.02. Moreover, the results for the PBM binding z-score in experiment [19] and in experiment [20] were 1.25 and 4.5, respectively.

For the sequence TGAATGAGGTTATCAGATCAGGGAACGTTGCAAA, the PBM binding z-score was 1.75 in experiment [1]; 1.5 in [2]; -0.39 in [3]; 1.18 in experiment [4]; -0.266 in [5]; 3.2 in experiment [6]. Further, the PBM binding z-score in experiment [7] was 1.74; in experiment [8], 2.18; in experiment [9] it was 0.777; in experiment [10], 1.28; in [11] it was 1.59; in [12], 2.2. The PBM binding z-score was 0.55 in experiment [13]; -0.0543 in [14]; 1.69 in experiment [15]; 0.942 in experiment [16]; -0.255 in experiment [17]; 1.45 in experiment [18]. Further, the PBM binding z-score in experiment [19] is -0.892; in experiment [20] it was 1.44.
